# Assay outcomes as filed in PubChem.
# Hits are enriched below; roughly 32% of the tested compounds scored in any of these assays.
# PostGolgi yeast: phenotypic screen on post-Golgi transport, primary screen | post-Golgi transport phenotypic cell assay | inhibition, % at 10 µM | 98,000 tested, 0.9% active | AID 739, 2007;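 further: yeast cells grown in 1536-well plates; yeast grown about 18 h at 30C before absorbance read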
# CYP2C19 inh: blockers of cytochrome P450 2C19 activity – biochemical, luminescence, ADME assay, primary screen; CYP2C19 Supersomes, luciferin-H EGE luminescence, 30 min; 96,000 tested, 21% active; inhibition, % at 5 µM;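 active means CYP2C19 inhibition above a set limit at 5 µM in the primary screen, cut at about 50% in these data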
# PostGolgi ctrl: growth inhibition of yeast control strain, primary screen, counter-screen for post-Golgi transport modulator project. AID 738, 2007. 98,000 tested, 5% active. inhibition, % at 10 µM. efflux-deficient yeast background strain, growth absorbance A615, 16 h
# CYP2C19 activ: human CYP2C19 activators, primary screen, biochemical, luminescence; Cytochrome P450 2C19 (Homo sapiens), P33261; recombinant CYP2C19, luciferin-H EGE luminescence; active compounds read high; 0 = fully inhibited enzyme, 1 = untreated enzyme; activation factor at 5 µM; 96,000 tested, under 10 active; AID 1025, 2008;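 active means activation factor of at least 2 at 5 µM in the primary screen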
# CYP2C9 inhib: blockers of cytochrome P450 2C9 activity – biochemical, luminescence, ADME assay, primary screen | CYP2C9 Supersomes, luciferin-H conversion | inhibition, % at 5 µM | 96,000 tested, 20% active | AID 777, 2007;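 active means blocking of liver enzyme CYP2C9 beyond about 50% at 5 µM, limit read from the data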
# Target sequence (P11712 whole entry, looked up): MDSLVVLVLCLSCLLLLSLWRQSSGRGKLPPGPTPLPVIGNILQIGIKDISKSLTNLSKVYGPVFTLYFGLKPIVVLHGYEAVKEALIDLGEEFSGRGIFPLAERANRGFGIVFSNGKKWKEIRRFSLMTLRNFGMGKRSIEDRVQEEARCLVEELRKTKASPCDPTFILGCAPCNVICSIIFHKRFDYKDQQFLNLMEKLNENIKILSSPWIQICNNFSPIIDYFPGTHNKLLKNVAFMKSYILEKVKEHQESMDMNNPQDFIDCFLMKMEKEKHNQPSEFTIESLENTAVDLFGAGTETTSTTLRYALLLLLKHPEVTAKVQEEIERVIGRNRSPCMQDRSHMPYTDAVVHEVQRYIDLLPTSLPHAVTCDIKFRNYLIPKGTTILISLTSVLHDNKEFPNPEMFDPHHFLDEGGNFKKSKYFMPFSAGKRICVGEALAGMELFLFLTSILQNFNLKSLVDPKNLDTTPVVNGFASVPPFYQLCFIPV
# CYP2C9 activ: human CYP2C9 activators, primary screen, biochemical, luminescence; Cytochrome P450 2C9 (Homo sapiens), P11712; recombinant CYP2C9, luciferin-H conversion; active compounds read high; factor 1 = untreated enzyme, 0 = blocked; activation factor at 5 µM; 96,000 tested, 1.4% active; AID 1024, 2008;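 active means activation factor of 2 or more for CYP2C9 at a 5 µM dose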
# A number is an active result; n = inactive; x = no result shown. Unless noted, no stated cut-off is given here; in the data, active means inhibition above about 30%; inactive means the rest.
SMILES,PostGolgi yeast,CYP2C19 inh,PostGolgi ctrl,CYP2C19 activ,CYP2C9 inhib,CYP2C9 activ
CCOC(=O)C1=C(c2ccccc2)Nc2nc(C)nn2C1c1cccc(OC)c1OC (stereo not given),n,n,n,n,n,n
O=C(CCCc1ccccc1)NCc1cccnc1,n,91.1,n,n,n,n
CCCc1cc(C(=O)N/N=C/c2ccc(CC)s2)c2ccccc2n1,n,n,n,n,65,n
Cc1ccc(-c2nc3cccnc3o2)cc1NC(=O)COc1ccc(C(C)(C)C)cc1,n,n,42,n,55,n
c1ccc(Cc2nc(-c3ccccn3)no2)cc1,n,n,n,n,n,n
O=S(=O)(c1cccc2nsnc12)N1CCc2ccccc21,n,x,n,x,x,x
Cc1csc2nc(CSc3nc4ccccc4o3)cn12,n,n,n,n,n,n
O=C(NC(NCCCN1CCOCC1)(C(F)(F)F)C(F)(F)F)C1CCCCC1,n,n,n,n,n,n
O=C(NCc1cccs1)c1cccc(N2CCCC2=O)c1,n,57.3,n,n,54.5,n
COc1ccccc1N1CCN(Cc2ccc(OC)c(OC)c2OC)CC1,n,n,n,n,n,n
CCOC(=O)c1c(C)c(C(=O)N2CCCCCC2)c(C)n1CC,n,67,n,n,n,n
O=C(NCC(=O)N(c1cccnc1)C(C(=O)NCc1ccco1)c1ccccc1)c1ccco1 (stereo not given),39,n,n,n,n,n
O=C(Nc1ccc(Br)cc1)N1CCCCCCC1,n,92.7,n,n,n,n
COc1ccccc1NC(=O)C(O)C(O)C(=O)Nc1ccccc1OC (stereo not given),n,n,n,n,n,3.2
COC(=O)CNC(=O)c1cccc(F)c1,n,n,n,n,n,n
CCOC(=O)C1CCN(S(=O)(=O)c2ccc(Br)c(OCC)c2)CC1,n,n,n,n,n,n
CCC(=O)n1nc(-c2ccc(OC)cc2)nc1N,n,n,n,n,n,n
CCOC(=O)C(CSCC(=O)c1ccc(Cl)cc1Cl)NC(=O)OC(C)(C)C (stereo not given),n,96.9,n,n,87.6,n
Cc1cccc(NC(=S)N(CCc2nc3cc(C)c(C)cc3[nH]2)Cc2cccnc2)c1,n,n,n,n,n,n
Cc1c(N(C(=O)Nc2ccccc2)C2=NCC(C)S2)c(=O)n(-c2ccccc2)n1C (stereo not given),n,n,n,n,74,n
COc1cc(C)nc2nc(SCc3ccccc3)nn12,n,n,n,n,n,n
COc1cccc(C(C(=O)NCc2ccco2)N(C(=O)Cn2nnc3ccccc32)C2CC2)c1OC (stereo not given),n,n,n,n,n,n
COc1ccc2cc(C#N)c(SCC(=O)NNC(=O)Cc3ccccc3)nc2c1,n,n,n,n,n,n
CCOC(=O)C1=C(C)C(c2ccccc2O)NC(=O)N1 (stereo not given),n,n,n,n,n,n
CCCc1cc(C(=O)NCCc2ccccc2)no1,n,63,n,n,n,n
SMILES,PostGolgi yeast,CYP2C19 inh,PostGolgi ctrl,CYP2C19 activ,CYP2C9 inhib,CYP2C9 activ
Cc1cc(C)nc(SCCC(=O)N(C)C)n1,n,n,n,n,n,n
N#CC(C(=O)OCc1ccccc1)c1nc2ccccc2nc1N1CCOCC1 (stereo not given),n,50,n,n,n,n
CCCCCOc1ccc(C(=O)N(Cc2ccco2)C2CCS(=O)(=O)C2)cc1 (stereo not given),n,n,n,n,n,n
CC(=O)/C(=N/Nc1cccc(Cl)c1)N1CCOCC1,n,72,n,n,65,n
Cc1cccc(OCc2nnc(SCc3cc(=O)n4cc(Br)ccc4n3)o2)c1,n,92,n,n,90,n
COc1ccc(-c2ccc(OC)cc2C(=O)O)cc1,n,n,n,n,n,n
CC1(c2ccccc2)NC(=O)N(CC(=O)Nc2cccc(C#N)c2)C1=O (stereo not given),n,n,n,n,73.2,n
Cc1ccc(NC(=O)c2cc(C)nn2-c2ccccc2)cc1,n,59.7,n,n,n,n
Cc1cc(C)n(CNc2nc(C(F)(F)F)cs2)n1,n,n,n,n,n,n
COc1ccc(N=Nc2nc3ccc(Br)cc3n2C)cc1,n,n,n,n,n,n
CCn1cc(C2Nc3ccccc3C(=O)N2O)c(C)n1 (stereo not given),n,n,n,n,n,n
O=C(O)CSc1nnc(CNc2cccc(C(F)(F)F)c2)n1Cc1ccco1,n,n,n,n,n,n
Cc1cc(C)cc(Nc2cc(C)nc3nc(C)nn23)c1,n,n,n,n,n,n
COC(=O)c1c(-c2cccc3ccccc23)csc1NC(=O)Cc1ccc(OC)c(OC)c1,n,62,n,n,87,n
Cc1ccc2nsnc2c1S(=O)(=O)N(Cc1ccco1)Cc1cc2ccc(C)c(C)c2[nH]c1=O,n,n,n,n,n,n
CC1=C(C(=O)OC2CCCCCCC2)C(c2ccc(O)cc2)NC(=O)N1 (stereo not given),x,81.8,x,n,92.2,n
COc1ccc(S(=O)(=O)N2CCC(C(=O)Nc3ccccc3C)CC2)c2cccnc12,n,63,n,n,n,n
CCCCn1c2nc3ccccc3nc2c2c(=N)oc(C)nc21,x,n,x,n,n,n
Cc1nc2sccn2c1-c1csc(NCc2ccccc2)n1,n,90,n,n,62,n
Cc1ccc(CNC(=O)c2ccccc2NC(=O)CSc2nnnn2C)cc1,n,n,n,n,n,n
COCCn1c(C)cc(C(=O)CSc2nnc(-c3cccnc3)n2-c2ccccc2F)c1C,n,n,n,n,n,n
Cc1ccccc1SCC(=O)Nc1cccc(C#N)c1,n,n,n,n,n,n
Cc1nnsc1NC(=O)OCC(C)(C)C,n,n,n,n,n,n
O=C(CSc1cccc(C(F)(F)F)c1)Nc1ccc(Cl)cc1Cl,n,95.5,n,n,n,n
COc1ccc(/C=N/N=C2/NC(=O)C(c3ccccc3)S2)c(OC)c1 (stereo not given),n,n,n,n,n,n
SMILES,PostGolgi yeast,CYP2C19 inh,PostGolgi ctrl,CYP2C19 activ,CYP2C9 inhib,CYP2C9 activ
CCOC(=O)Cn1nnc2c(sc3nc4c(c(-c5ccccc5)c32)CCC4)c1=O,n,n,32,n,n,n
CC([NH2+][O-])C(C)(C)NO (stereo not given),n,n,n,n,n,n
COc1cccc(CNC(=O)C2=C(C)C(=O)OC23CCC(C)CC3)c1 (stereo not given),n,90.6,n,n,n,n
CCCC(c1nnnn1CC1CCCO1)N1CCN(c2cc(Cl)ccc2C)CC1 (stereo not given),n,96,n,n,89,n
CCN(CC)S(=O)(=O)c1cccc(-c2nnc(SCCOc3ccccc3C)o2)c1,n,90.4,n,n,n,n
COc1ccc(OC)c(NC(=O)Nc2cccc(Cn3cccn3)c2)c1,n,74,n,n,83,n
